Source: the supplement of paper PMC11732987, “Enantioselective OTUD7B fragment discovery through chemoproteomics screening and high-throughput optimisation” (Communications Chemistry, 2025)

Assays:
Assay in all cases: log2 ratio of Biotin-Ahx-Ub-VS probe labelling (fragment/DMSO); higher = less target engagement (more negative = stronger competition), active = hit call of the paper (q ≤ 0.05, log2 ratio ≤ -1)
Conditions in all cases: compound concentration: 200 uM; treatment time: 3 h
[1] = target: USP16 (UniProt Q9Y5T5)
Procedure, shortened: (§1)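 Global-median-normalised Spectronaut label-free quantities were compared by unpaired t-test, and values are average log2 ratios of fragment over vehicle. Only proteins with ≥2 unique peptides were used. HEK293T lysate (495 µg per sample) was treated in triplicate with fragment at 200 µM or vehicle for 3 h and then with Biotin-Ahx-Ub-VS at 0.5 µM final for 1 h. Labelled DUBs were then NeutrAvidin-enriched, digested with LysC and trypsin, and run by diaPASEF LC-MS/MS.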

[2] = target: T1, USP19 (UniProt O94966)
T1 sequence (whole entry): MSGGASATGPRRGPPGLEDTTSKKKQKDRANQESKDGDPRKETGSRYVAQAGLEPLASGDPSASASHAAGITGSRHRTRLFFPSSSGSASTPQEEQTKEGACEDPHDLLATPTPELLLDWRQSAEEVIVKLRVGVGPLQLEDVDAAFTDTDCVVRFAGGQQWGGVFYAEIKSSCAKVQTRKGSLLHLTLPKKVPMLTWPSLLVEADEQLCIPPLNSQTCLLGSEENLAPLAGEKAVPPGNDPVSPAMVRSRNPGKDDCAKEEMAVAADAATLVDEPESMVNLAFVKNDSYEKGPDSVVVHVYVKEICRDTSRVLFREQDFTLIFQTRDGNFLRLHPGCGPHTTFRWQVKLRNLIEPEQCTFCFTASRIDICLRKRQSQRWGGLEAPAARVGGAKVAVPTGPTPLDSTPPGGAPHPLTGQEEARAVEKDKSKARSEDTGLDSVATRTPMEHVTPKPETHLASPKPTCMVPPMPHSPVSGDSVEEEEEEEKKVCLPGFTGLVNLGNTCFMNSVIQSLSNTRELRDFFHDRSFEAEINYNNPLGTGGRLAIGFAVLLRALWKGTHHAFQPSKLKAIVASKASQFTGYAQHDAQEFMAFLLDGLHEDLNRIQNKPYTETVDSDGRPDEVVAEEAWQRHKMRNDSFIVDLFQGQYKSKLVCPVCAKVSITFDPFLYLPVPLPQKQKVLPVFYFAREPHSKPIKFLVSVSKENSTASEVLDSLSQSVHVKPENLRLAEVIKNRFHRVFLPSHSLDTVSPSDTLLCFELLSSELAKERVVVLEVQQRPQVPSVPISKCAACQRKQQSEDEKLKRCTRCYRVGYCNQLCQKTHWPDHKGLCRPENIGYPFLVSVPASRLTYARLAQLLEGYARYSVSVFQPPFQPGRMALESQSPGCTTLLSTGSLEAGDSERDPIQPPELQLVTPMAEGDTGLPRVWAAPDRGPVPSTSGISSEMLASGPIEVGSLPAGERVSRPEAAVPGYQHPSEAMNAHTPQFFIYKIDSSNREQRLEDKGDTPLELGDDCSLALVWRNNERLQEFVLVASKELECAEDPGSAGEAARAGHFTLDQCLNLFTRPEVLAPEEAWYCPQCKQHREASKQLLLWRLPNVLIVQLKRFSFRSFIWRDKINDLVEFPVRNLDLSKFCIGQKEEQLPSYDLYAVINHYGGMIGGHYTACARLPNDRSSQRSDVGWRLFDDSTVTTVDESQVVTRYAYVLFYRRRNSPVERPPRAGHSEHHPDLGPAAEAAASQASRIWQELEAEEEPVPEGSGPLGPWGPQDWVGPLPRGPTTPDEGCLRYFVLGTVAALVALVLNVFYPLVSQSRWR
Procedure, shortened: as §1

[3] = target: USP24 (UniProt Q9UPU5)
Procedure, shortened: as §1

[4] = target: T2, USP25 (UniProt Q9UHP3)
T2 sequence (whole entry): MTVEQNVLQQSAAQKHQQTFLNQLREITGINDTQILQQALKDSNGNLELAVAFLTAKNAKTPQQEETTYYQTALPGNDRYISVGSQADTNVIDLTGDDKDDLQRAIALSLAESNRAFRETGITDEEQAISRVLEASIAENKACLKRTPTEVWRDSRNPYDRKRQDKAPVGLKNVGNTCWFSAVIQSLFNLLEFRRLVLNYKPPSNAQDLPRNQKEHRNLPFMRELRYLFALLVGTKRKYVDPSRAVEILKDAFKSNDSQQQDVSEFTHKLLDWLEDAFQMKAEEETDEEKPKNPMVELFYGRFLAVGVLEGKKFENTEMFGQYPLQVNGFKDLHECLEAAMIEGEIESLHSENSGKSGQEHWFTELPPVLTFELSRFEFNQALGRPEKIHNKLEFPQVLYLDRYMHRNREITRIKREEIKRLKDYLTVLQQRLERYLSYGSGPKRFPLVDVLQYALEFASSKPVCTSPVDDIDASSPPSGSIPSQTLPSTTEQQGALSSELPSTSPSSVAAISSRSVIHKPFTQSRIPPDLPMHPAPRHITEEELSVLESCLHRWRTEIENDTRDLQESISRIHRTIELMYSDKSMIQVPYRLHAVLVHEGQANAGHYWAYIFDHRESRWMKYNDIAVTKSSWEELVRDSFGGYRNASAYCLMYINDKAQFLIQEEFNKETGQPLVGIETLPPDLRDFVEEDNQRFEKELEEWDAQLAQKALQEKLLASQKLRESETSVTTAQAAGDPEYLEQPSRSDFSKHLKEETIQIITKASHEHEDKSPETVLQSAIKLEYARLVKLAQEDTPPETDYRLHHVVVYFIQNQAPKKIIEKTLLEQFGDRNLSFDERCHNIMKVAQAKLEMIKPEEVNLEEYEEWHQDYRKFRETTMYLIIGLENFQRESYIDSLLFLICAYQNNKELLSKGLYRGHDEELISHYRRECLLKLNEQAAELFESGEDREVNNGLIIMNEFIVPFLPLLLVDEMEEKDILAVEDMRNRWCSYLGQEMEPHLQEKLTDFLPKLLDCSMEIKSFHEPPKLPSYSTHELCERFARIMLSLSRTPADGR
Procedure, shortened: as §1

[5] = target: T3, USP28 (UniProt Q96RU2)
T3 sequence (whole entry): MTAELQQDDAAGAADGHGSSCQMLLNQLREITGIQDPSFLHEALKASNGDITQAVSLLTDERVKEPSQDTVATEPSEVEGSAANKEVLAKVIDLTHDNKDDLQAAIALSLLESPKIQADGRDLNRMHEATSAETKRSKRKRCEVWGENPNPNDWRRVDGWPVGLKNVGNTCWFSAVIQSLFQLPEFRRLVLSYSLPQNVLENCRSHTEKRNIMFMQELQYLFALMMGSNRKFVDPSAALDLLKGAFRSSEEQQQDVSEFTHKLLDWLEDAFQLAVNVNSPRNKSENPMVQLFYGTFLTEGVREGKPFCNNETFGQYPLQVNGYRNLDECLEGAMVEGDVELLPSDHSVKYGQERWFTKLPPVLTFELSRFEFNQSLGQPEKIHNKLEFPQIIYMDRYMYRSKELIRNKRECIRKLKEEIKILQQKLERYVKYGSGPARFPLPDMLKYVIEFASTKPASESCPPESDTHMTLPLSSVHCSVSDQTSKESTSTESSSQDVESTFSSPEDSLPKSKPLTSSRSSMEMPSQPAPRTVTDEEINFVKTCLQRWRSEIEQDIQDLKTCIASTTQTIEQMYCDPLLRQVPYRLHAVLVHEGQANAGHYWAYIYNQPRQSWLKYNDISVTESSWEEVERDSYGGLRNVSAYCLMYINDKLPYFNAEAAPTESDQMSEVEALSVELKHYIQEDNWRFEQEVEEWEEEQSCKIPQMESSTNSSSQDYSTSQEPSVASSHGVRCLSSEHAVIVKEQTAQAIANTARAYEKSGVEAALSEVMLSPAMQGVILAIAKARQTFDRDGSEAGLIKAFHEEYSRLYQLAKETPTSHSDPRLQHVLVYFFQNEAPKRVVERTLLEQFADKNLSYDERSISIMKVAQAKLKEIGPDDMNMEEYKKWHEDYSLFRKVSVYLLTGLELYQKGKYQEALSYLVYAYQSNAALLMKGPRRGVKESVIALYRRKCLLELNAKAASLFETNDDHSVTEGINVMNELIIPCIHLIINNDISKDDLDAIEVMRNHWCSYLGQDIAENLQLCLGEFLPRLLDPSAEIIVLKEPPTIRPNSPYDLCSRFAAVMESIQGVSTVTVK
Procedure, shortened: as §1

Measured: log2 ratio of Biotin-Ahx-Ub-VS probe labelling

USP24, sequence (Q9UPU5 whole entry): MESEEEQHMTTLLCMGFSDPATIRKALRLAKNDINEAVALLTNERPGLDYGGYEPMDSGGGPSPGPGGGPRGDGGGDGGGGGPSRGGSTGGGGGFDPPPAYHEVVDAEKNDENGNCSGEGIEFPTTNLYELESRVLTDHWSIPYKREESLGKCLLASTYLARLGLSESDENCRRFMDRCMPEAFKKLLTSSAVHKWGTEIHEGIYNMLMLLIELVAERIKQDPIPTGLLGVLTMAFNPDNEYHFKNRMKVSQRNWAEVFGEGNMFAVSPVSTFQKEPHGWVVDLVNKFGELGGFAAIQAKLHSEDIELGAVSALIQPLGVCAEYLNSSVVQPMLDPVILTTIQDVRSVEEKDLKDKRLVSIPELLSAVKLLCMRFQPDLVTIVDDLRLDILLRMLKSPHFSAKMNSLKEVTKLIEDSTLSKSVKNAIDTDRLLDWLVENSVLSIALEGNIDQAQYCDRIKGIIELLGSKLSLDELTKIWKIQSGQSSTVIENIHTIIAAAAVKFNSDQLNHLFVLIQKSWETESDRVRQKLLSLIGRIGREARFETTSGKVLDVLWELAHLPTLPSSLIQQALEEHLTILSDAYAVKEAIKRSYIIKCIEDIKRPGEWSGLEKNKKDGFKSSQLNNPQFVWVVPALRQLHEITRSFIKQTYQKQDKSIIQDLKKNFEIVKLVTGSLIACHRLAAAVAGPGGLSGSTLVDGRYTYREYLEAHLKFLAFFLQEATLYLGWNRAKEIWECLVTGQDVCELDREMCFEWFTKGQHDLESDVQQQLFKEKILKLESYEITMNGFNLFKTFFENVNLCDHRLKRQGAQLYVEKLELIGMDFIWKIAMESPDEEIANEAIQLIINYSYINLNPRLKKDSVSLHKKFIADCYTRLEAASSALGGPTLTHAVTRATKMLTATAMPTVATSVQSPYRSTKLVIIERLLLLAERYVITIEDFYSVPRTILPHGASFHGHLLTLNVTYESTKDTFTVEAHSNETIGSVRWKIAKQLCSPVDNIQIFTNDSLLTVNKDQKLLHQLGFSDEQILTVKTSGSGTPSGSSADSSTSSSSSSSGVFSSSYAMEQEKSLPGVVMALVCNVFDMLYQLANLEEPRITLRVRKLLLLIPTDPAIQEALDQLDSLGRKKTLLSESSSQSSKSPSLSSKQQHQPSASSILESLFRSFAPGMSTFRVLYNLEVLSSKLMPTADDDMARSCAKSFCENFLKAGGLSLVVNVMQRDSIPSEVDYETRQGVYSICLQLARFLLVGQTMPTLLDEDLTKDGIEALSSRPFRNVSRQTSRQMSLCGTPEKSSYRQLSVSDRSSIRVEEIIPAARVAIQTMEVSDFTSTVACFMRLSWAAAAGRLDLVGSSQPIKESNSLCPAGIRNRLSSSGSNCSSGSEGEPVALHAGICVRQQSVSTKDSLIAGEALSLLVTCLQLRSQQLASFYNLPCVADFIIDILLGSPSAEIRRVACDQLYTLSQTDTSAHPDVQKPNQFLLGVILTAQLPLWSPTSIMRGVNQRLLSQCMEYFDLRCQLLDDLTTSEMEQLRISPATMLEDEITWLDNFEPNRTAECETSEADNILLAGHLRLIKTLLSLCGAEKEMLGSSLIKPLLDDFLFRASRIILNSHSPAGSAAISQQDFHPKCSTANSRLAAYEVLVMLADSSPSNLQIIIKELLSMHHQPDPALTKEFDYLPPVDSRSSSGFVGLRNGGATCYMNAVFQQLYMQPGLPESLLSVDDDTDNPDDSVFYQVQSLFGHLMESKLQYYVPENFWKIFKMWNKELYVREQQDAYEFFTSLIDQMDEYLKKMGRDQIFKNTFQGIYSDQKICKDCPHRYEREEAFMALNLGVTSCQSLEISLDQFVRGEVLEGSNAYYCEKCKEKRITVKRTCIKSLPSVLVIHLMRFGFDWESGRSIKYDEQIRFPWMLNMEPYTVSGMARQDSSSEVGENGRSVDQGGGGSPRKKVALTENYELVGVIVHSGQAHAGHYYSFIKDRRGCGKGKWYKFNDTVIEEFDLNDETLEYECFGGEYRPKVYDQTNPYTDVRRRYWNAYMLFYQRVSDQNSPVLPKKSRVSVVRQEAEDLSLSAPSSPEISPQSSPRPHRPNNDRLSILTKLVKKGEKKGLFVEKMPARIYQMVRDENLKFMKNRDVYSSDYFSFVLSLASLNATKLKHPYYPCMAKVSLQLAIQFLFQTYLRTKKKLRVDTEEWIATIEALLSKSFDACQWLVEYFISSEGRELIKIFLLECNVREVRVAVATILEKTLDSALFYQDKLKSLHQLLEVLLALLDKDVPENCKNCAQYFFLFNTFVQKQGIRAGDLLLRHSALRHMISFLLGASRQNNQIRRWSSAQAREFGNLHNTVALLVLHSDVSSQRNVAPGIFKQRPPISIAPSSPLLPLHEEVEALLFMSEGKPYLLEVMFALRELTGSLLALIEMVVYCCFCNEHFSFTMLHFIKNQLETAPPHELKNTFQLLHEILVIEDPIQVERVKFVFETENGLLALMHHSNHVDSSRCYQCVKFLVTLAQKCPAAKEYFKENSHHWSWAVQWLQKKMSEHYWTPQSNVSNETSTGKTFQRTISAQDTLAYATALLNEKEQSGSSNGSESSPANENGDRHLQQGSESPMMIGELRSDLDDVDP
USP16, sequence (Q9Y5T5 whole entry, looked up, the tested form may be a part): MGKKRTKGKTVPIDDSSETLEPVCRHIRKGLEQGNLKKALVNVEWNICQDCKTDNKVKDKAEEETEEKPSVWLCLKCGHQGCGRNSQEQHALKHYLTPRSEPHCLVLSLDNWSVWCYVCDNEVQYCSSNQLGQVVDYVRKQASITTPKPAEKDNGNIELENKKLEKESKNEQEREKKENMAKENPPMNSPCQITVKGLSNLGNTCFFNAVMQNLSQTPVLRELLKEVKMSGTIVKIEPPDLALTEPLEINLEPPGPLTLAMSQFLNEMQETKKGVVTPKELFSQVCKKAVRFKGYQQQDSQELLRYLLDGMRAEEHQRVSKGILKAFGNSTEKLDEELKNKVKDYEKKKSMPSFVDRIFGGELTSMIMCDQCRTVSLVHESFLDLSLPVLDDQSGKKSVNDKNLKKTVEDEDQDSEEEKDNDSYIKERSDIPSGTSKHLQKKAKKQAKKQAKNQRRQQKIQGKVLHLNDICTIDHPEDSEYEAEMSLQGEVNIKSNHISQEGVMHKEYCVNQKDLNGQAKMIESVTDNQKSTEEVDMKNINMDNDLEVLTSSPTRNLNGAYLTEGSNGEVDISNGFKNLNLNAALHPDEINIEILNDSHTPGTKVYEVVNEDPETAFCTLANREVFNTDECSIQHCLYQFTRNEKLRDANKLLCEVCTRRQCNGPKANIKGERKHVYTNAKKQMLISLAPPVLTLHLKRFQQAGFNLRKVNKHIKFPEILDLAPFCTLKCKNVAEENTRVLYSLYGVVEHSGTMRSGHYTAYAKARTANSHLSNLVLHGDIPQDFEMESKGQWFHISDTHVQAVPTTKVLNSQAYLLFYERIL

O=C(CCl)NCc1cccc(F)c1
inactive: [1] -0.133 | [2] -0.000373 | [3] -0.154 | [4] -0.362 | [5] -0.556
